Only some compounds are listed: those with a hit (about 7% of all), similar ones and a draw of the others.
proKLK7 act: proKLK7 (human) activation, primary screen | purified proKLK7, EDANS-DABCYL substrate fluorescence; 100% is mature enzyme control, 0% vehicle | hit rate 0.9% among 370,000 | activation, % at 7 µM | P49862;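 active = activation above the mean of all tested compounds plus 3 SD, computed per campaign excluding outliers beyond control limits, cut at about 13% in these data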
ADAM17 inh: inhibits human ADAM17. P78536. recombinant ADAM17, EDANS/DABCYL FRET peptide cleavage. inhibition, % at 6.95 µM. hit rate 0.83% among 370,000;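 active = inhibition above the mean of compounds lying between control limits plus 3 SD, set per campaign, cut at about 8.5% in these data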;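 also: 0% = DMSO-only wells as the low control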
Target sequence (P78536 215-824 limits assumed): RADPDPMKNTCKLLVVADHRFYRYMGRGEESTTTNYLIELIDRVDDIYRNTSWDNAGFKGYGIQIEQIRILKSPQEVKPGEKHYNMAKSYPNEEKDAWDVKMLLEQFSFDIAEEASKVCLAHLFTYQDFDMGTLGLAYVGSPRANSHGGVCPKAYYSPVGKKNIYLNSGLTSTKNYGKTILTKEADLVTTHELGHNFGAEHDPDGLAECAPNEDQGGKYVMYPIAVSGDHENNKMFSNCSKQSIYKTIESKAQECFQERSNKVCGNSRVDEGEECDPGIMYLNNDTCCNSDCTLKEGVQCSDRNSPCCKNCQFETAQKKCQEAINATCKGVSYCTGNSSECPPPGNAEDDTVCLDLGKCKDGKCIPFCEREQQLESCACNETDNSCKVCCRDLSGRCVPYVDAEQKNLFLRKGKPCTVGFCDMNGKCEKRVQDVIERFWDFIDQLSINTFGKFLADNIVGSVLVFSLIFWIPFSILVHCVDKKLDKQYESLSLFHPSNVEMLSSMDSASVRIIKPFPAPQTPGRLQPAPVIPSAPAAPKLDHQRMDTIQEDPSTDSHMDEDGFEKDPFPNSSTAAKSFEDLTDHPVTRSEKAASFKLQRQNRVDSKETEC
AHR act: activators of human aryl hydrocarbon receptor | P35869 | AHR-responsive luciferase reporter cells, luminescence | activation, % at 5 µM | hit rate 2.5% among 320,000 | AID 2796; in the data active = activation above about 47%;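 also: 0% = vehicle wells and 100% = reference agonist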
ADAM10 inh: inhibitors of human ADAM10; O14672; recombinant ADAM10, EDANS/DABCYL FRET peptide cleavage, 3 h; inhibition, % at 7 µM; hit rate 0.62% among 370,000;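 active = inhibition above a per-campaign cutoff equal to the mean of compounds falling between control-based bounds plus 3 SD, cut at about 20% in these data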;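 also: 0% = DMSO wells while the 100% control is not disclosed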
rCAG RNA binder: molecules binding r(CAG) RNA repeats. r(CAG) RNA repeat, TO-PRO-1 dye displacement fluorescence. inhibition, % at 3 µM. hit rate 1.3% among 370,000;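 active = inhibition above the plate cutoff, the mean of all test compounds on that plate plus 3 SD, cut at about 35% in these data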;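 also: 0% = DMSO alone and 100% = 100 µM mitoxantrone as full dye displacement; higher means more dye released from RNA so lower well fluorescence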
GRIN3A LBD mod: modulators (binders) of human NR3A ligand-binding domain | NR3A LBD differential scanning fluorimetry, Tm shift; 0% = protein alone, 100% = glycine-bound protein | Tm shift relative to glycine control, % at 25 µM | hit rate 2.5% among 340,000 | AID 1259313;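 active = melting temperature shift of at least 10% of the positive control shift, at one fixed dose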
AHR act confirm: confirmation of human aryl hydrocarbon receptor activators | shares compounds with AHR act | human cells, AHR-responsive luciferase reporter, luminescence | activation, % at 9 µM | hit rate 87% among 2,300; in the data active = activation above about 49%;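 also: HepG2 hepatoma cells carrying a DRE-driven firefly luciferase reporter; 0% = vehicle wells and 100% = reference agonist wells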
PXR counter: activates human PXR in AHR activator counter-screen; shares compounds with AHR act; cell-based PXR reporter, luciferase luminescence; activation, % at 11.6 µM; hit rate 88% among 2,300; AID 434939; in the data active = activation above about 11%;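 also: human hepatoma DPX-2 cells expressing full-length human PXR; 0% = DMSO and 100% = reference agonist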
Starred values were filed as active, the others as inactive; i = inactive; / = no result shown.

SMILES	proKLK7 act	ADAM17 inh	AHR act	ADAM10 inh	rCAG RNA binder	GRIN3A LBD mod	AHR act confirm	PXR counter
CC/C(=N\NC(=O)c1c[nH]c2ccccc12)c1cccs1	0	1	83*	3	3	-5	151*	55*
CCCCn1nnnc1C(c1cc2ccccc2o1)N1CCN(c2ccccc2F)CC1 (stereo not given)	0	-1	/	-7	3	/	/	/
N/C(=N\OC(=O)c1cc(Cl)ccc1Cl)c1ccccn1	0	1	122*	-3	-2	-3	64*	17*
CCOC(=O)CSc1nc(C)cc(=O)[nH]1	0	-2	-2	-3	-1	0	/	/
Clc1ccc(-n2c(SCc3cccc4ccccc34)nnc2-c2ccccc2)cc1	0	5	/	12	6	/	/	/
CCCCC1Cc2[nH]c(=S)[nH]c(=O)c2C(c2ccc(Cl)cc2)O1 (stereo not given)	1	-2	/	-8	9	/	/	/
Cc1ccc(NC(=S)Nc2cc(-c3ccccc3)[nH]n2)cc1Cl	0	4	94*	16	11	24*	103*	37*
Cc1ccc([N+](=O)[O-])cc1N(CC(=O)NC1CCCC1)S(C)(=O)=O	0	-2	2	2	-1	-1	/	/
O=c1cn[nH]c2ccccc12	-1	-4	3	-2	1	1	/	/
O=C(/C(=C(\[O-])c1ccccc1)[n+]1ccc2ccccc2c1)c1ccc(Cl)cc1	0	-4	103*	-10	8	0	92*	54*
Cc1cccc(OCCn2c(=S)[nH]c3ccccc32)c1	0	1	81*	2	7	0	90*	74*
O=C(NCc1ccccc1)[C@@H]1CCCN1C(=O)[C@H]1CCCN1C(=O)c1ccc(F)c(C(F)(F)F)c1	0	3	/	4	1	/	/	/
CCOC(=O)[C@]12CCCCC/C=C\1N(CCc1ccc(Cl)cc1)C(=O)[C@H]2CC(=O)NCc1cccs1	1	4	/	9	9	/	/	/
CC(=O)Nc1cccc2c1C(=O)N(c1ccc(C)cc1)C2=O	1	-6	99*	4	-2	-1	99*	/
Cc1ccc(C(=O)Cn2cnc3ccccc3c2=O)cc1	0	0	8	2	-3	1	/	/
CCN=C1NC(c2ccc(C(F)(F)F)cc2)C(C(=O)OC)=C(C)N1Cc1cccc(C(F)(F)F)c1 (stereo not given)	0	2	/	-2	5	/	/	/
COCC(=O)Nc1c(C(=O)Nc2ccc3c(c2)OCO3)oc2ccccc12	0	-5	134*	0	0	-1	100*	48*
COc1ccc(N2CCN(S(=O)(=O)c3cn(C)c(=O)n(C)c3=O)CC2)cc1	0	-5	1	2	-3	0	/	/
CCOC(=O)N1CCN(C(C(=O)NC2CCCC2)C(C)C)CC1 (stereo not given)	0	-1	/	-8	0	/	/	/
c1cncc(-c2nc(-c3ccc4c(c3)OCO4)cs2)c1	0	-1	95*	-3	-3	-30	80*	27*
N/C(=N\OC(=O)c1cccc2ccccc12)c1cccnc1	0	-16	85*	-48	4	-11	55*	15*
COC(=O)C[C@@H]1CC[C@@H]2[C@H](COc3ccc(NC(=O)Nc4c(C)noc4C)cc3C(=O)N2C)O1	0	-3	/	-3	3	/	/	/
COc1ccc(NC(=O)CSc2n[nH]c(-c3ccco3)n2)cc1	1	2	2	0	0	-6	/	/
CN(C)CCCNc1nc(-c2ccc(Cl)cc2)nc2ccccc12	1	-1	114*	-1	3	-1	77*	26*
Cc1c(C)c2c(OCC(=O)NCC3CCC(C(=O)O)CC3)cc3c(c2oc1=O)CCC(C)(C)O3 (stereo not given)	5	-205	/	i	1	/	/	/
SMILES	proKLK7 act	ADAM17 inh	AHR act	ADAM10 inh	rCAG RNA binder	GRIN3A LBD mod	AHR act confirm	PXR counter
Clc1ccc(-c2cn3cc(Br)ccc3n2)cc1Cl	0	-1	90*	2	12	-26	137*	16*
Clc1ccc2c(NCc3cccs3)ncnc2c1	-1	-3	22	-8	0	-8	/	/
COC(=O)[C@]12C=CCN1[C@@H](c1ccc(OC)c(OC)c1)c1c(c3ccccc3n1S(=O)(=O)c1ccc(C)cc1)C2	-2	3	/	-2	10	/	/	/
O=C1NC(=O)C(=Cc2ccccc2[N+](=O)[O-])S1	1	-6	/	-22	4	-1	/	/
CCc1nc2oc3ccccc3c(=O)c2c(=O)n1-c1ccccc1	0	-4	99*	-3	-1	0	118*	24*
Cc1cc(C)n(-c2nc3c(c(=O)[nH]c(=O)n3C)n2CCc2ccccc2)n1	0	1	133*	4	-4	-2	84*	67*
Cc1sc(N/N=C/c2ccco2)nc1-c1ccccc1	-1	1	170*	-6	11	-3	80*	31*
C#CCn1cc(/C=N/NC(=O)c2cc3ccccc3o2)c2ccccc21	-16	-7	112*	-23	9	13*	87*	/
Cc1c(/C=N\NC(=O)C2COc3ccc(C(C)(C)C)cc3O2)c2ccccc2n1C (stereo not given)	-1	0	79*	-11	11	10*	42	66*
O=C(N/N=C/c1cccc([N+](=O)[O-])c1)c1c[nH]c2ccccc12	0	-1	97*	4	5	27*	140*	19*
Clc1ccc(-c2nc3ncccn3c2Cl)cc1	/	/	87*	/	/	0	148*	55*
Cc1ccccc1-c1nc(-c2cccnc2)no1	0	-3	107*	-11	-2	0	105*	/
COc1ccc(S(=O)(=O)N2CCOCC2)cc1NS(=O)(=O)c1ccc(F)c(F)c1	0	-6	0	0	10	0	/	/
CCOCCc1nnc(NC(=O)c2ccc(OC)c(OC)c2)s1	0	3	115*	2	-1	0	81*	/
CN=C(Nc1ccc(Cl)cc1)c1cccc(C(F)(F)F)c1	-1	3	84*	5	-4	0	89*	56*
Cc1ccc(C)c(OCC(=O)Nc2nonc2NC(=O)COc2cc(C)ccc2C)c1	0	-3	4	0	13	-4	/	/
O[C@H](COc1cccc(Cl)c1)CN1CCC(C(O)(c2ccccc2)c2ccccc2)CC1	0	2	/	6	-1	/	/	/
COc1cc2[nH]c(=S)n(Cc3ccco3)c(=O)c2cc1OC	0	-3	82*	0	16	1	84*	72*
Cc1cc(NS(=O)(=O)c2ccc(NC(=O)CSc3nnc(-c4ccncc4)n3Cc3ccco3)cc2)nc(C)n1	0	-5	/	-9	17	/	/	/

Screening data: PubChem BioAssay, several laboratories
